Bioassay records: PubChem BioAssay, Sanford-Burnham Center for Chemical Genomics
MPTP block: inhibitors of mitochondrial permeability transition pore; AID 602449; 360,000 tested, 1.4% active; inhibition, % at 10 µM; isolated mouse mitochondria, Ca2+ swelling absorbance, 30 min;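 active means inhibition of 50% or more, scaled per plate between neutral and stimulator controls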
pCIP destab: p/CIP protein destabilization | Q05BA5 | F442A p/CIP-EGFP cells, EGFP fluorescence, 16 h | 290,000 tested, 0.01% active | AID 1984 | decrease of EGFP signal, % at 10 µM;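 active means EGFP signal decrease of at least 30% at 10 µM or well 3 SD below plate mean, unless failing retest; inactive means the rest, including hits failing retest or dose response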
MIN6 prolif: induces beta-cell replication in MIN6 cells | MIN6 cells proliferation, ATPlite luminescence, 48 h; cells starved in 0.2% serum; 100% = growth in 10% serum | proliferation, % at 10 µM | 330,000 tested, 0.29% active | AID 2380;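 active means compounds whose signal lies at least 3.5 SD above the mean of all wells on their plate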
FAS-TE inh: FAS thioesterase (human) inhibition; P49327; recombinant FAS-TE, OMFH fluorogenic substrate, fluorescence endpoint; inhibition, % at 15 µM; 360,000 tested, 0.67% active; AID 602261;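 active means compounds whose normalised, plate-corrected inhibition of enzyme fluorescence in the single-dose primary screen is 50% or more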
GRIN3A LBD mod: modulators (binders) of human NR3A ligand-binding domain | 340,000 tested, 2.5% active | NR3A LBD differential scanning fluorimetry, Tm shift; 0% = protein alone, 100% = glycine-bound protein | Tm shift relative to glycine control, % at 25 µM;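 active means melting temperature shift of at least 10% of the positive control shift, at one fixed dose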
FAS-TE conf: FAS thioesterase (human) inhibition, confirmation; shares compounds with FAS-TE inh; recombinant FAS-TE, OMFH fluorogenic substrate, fluorescence; inhibition, % at 15 µM; 2,300 tested, 45% active; AID 624325;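 active means compounds inhibiting the enzyme by at least 50% at 15 µM in any one of the replicates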
MPTP counter: membrane potential counter-screen of mitochondrial pore inhibitors. shares compounds with MPTP block. isolated mitochondria, Rhodamine 123 fluorescence. inhibition, % at 10 µM. 5,000 tested, 78% active. AID 624504; in the data active means inhibition above about 22%
MPTP swell DR: dose response confirmation of mitochondrial permeability transition pore inhibitors | shares compounds with MPTP block | isolated mitochondria swelling, absorbance | IC50, µM | 780 tested, 58% active; in the data active means IC50 below about 20 µM
MPTP counter DR: MPTP inhibitor counter-screen activity, dose response. shares compounds with MPTP block. isolated mitochondria counterscreen, fluorescence read-out. IC50, µM. 780 tested, 49% active; in the data active means IC50 below about 80 µM
Of the large screens only hits and unclear results are named; the others gave an inactive call (follow-up assays come after a bar, where shown). In the library only some 4.1% were active in any assay of this set; here they are far more common.

Cc1nn(Cc2ccccc2)c(C)c1C(=O)OCC(=O)Nc1cccc(S(N)(=O)=O)c1	none
CCSC(=O)N1CCCCCC1	none (no result: pCIP destab)
CCOC(=O)C(O)(c1ccc(NC(=S)NC(=O)c2ccc(Cl)cc2Cl)cc1)C(F)(F)F (stereo not drawn)	none
CCOC(=O)C(O)(c1ccc(NC(=S)NC(=O)c2ccc(Cl)cc2Cl)c(C)c1)C(F)(F)F (stereo not drawn)	MPTP block 87 | MPTP counter 90
CCN(CC)CCCNC(=O)c1c(O)c2ccccc2n(Cc2ccccc2)c1=O	MPTP block 79 | MPTP counter inactive | MPTP swell DR 16 | MPTP counter DR inactive
C=CCn1c(=O)c(C=Nc2c(OC)cccc2[N+](=O)[O-])c(O)n(CCCC)c1=O	FAS-TE inh 70 | FAS-TE conf inactive
CCN1C(=O)NC(=O)/C(=C/c2cc(C)n(-c3sc(C)c(C)c3C#N)c2C)C1=O	MPTP block 57 | MPTP counter 35
Cc1ccc(O)c(C(=O)c2cc(C(=O)NCc3ccccc3)c(=O)n(Cc3ccccc3)c2)c1	none
Cc1ccc2c(c1)C1CN(C)CCC1N2C(=O)Nc1cccc(Cl)c1 (stereo not drawn)	MPTP block 94, GRIN3A LBD mod 17 | MPTP counter 91
CCOc1cccc(CNCCc2c(C)[nH]c3ccc(OC(F)(F)F)cc23)c1O	MPTP block 80 | MPTP counter 79
CCOC(=O)[C@]12Cc3cc(C)ccc3[C@H]1N(CCC(=O)OC)C(=O)c1cc(OC)ccc12	none (no result: pCIP destab, MIN6 prolif, GRIN3A LBD mod)
CCOC(=O)[C@]12Cc3cc(C)ccc3[C@H]1N(C(C)C)C(=O)c1ccccc12	FAS-TE inh 57 (no result: pCIP destab, MIN6 prolif, GRIN3A LBD mod) | FAS-TE conf inactive
O=C(c1cc(C(=O)NCc2ccccc2)c(=O)n(Cc2ccccc2)c1)c1cc(Br)ccc1O	MPTP block 84 | MPTP counter 72
CN(Cc1cccc(-c2cccnc2)c1)C(=O)Oc1ccc([N+](=O)[O-])cc1	FAS-TE inh 51 (no result: pCIP destab, MIN6 prolif, GRIN3A LBD mod) | FAS-TE conf inactive
O=Cc1cn(Cc2cccc([N+](=O)[O-])c2)c2ccccc12	FAS-TE inh 55 | FAS-TE conf 59
CCOC(=O)[C@]12Cc3cc(C)ccc3[C@H]1N(C1CCCCC1)C(=O)c1cc(OC)ccc12	FAS-TE inh 85 (no result: pCIP destab, MIN6 prolif, GRIN3A LBD mod) | FAS-TE conf 40
C=CCn1c(=O)c(C=Nc2cccc([N+](=O)[O-])c2)c(O)n(CCCC)c1=O	none
Cc1cccc(Cn2cc(C=O)c3ccccc32)c1	none
CCOC(=O)[C@]12Cc3cc(OC)ccc3[C@H]1N(C1CCCCC1)C(=O)c1cc(OC)ccc12	FAS-TE inh 62 (no result: pCIP destab, MIN6 prolif, GRIN3A LBD mod) | FAS-TE conf inactive
C=CCn1c(O)c(C(C)=Nc2ccc(N(CC)CC)cc2)c(=O)[nH]c1=O	none
O=C1NC(=S)NC(=O)C1=Cc1ccc2c(c1)CCN2CCCCl	MPTP block 60 | MPTP counter inactive
CCOC(=O)[C@]12Cc3ccccc3[C@H]1N(C(C)C)C(=O)c1cc(OC)ccc12	none (no result: pCIP destab, MIN6 prolif, GRIN3A LBD mod)
Cn1cc(C=C(C#N)C#N)c2ccccc21	FAS-TE inh 63 | FAS-TE conf inactive
NP(=O)(Oc1ccccc1Cl)Oc1ccccc1Cl	FAS-TE inh 75 | FAS-TE conf 85
COC(=O)C(O)(c1ccc(NC(=S)NC(=O)c2ccc(Cl)cc2Cl)c(C)c1)C(F)(F)F (stereo not drawn)	MPTP block 86 | MPTP counter 86
CC(c1ccccc1F)n1cc(C(=O)Nc2ccc3nc[nH]c3c2)nn1 (stereo not drawn)	none
CCN(CC)CCNC(=O)c1c(O)c2ccccc2n(Cc2ccccc2)c1=O	none
C=CCn1c(O)c(C(CC)=Nc2ccc(N(CC)CC)cc2)c(=O)[nH]c1=O	MPTP block 75 | MPTP counter 29
CCCNC(=O)N1[C@H]2CC[C@@H]1C(C(=O)OC)=C(c1ccc(F)cc1F)C2	none (no result: pCIP destab)
